Bioassay records from PubChem BioAssay.
A selection: hits, their analogues and other compounds. The true share with any hit is near 19%.
MCF10A rerep: DNA re-replication induction in MCF 10a cells | MCF 10A DNA re-replication, Hoechst nuclear intensity, 48 h | Potency, µM (doses to about 46.1 µM), without a hit: top-dose activity, positive = re-replication, usual class: activators | 2.9% of 350,000 active | AID 624296; note: potency is the fitted concentration of half-maximal effect; % of control where 0% means no effect; nearly all actives have a fitted effect of over 50% in size
TDP1 cell CPT: DT40-hTDP1 cell growth loss with CPT; 12% of 420,000 active; AID 686979; Potency, µM (highest dose often 46.2 µM), for the others: at the highest dose activity change, negative = growth inhibition, most hits filed as inhibitors; chicken DT40 Tdp1-/-;hTDP1 cells + 20 nM CPT, ATP luminescence, 48 h; note: potency is the fitted concentration of half-maximal effect; % is set by controls: 0 for no effect and ±100 for the full control effect; nearly all actives have a fitted effect of over 55% in size
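Chicken DT40 Tdp1-/- cells stably complemented with human TDP1 were seeded at 400 cells/well in medium containing 20 nM camptothecin, exposed to pin-transferred compounds, and grown at 37 °C for at least 48 hr. Viability was read as ATP luminescence.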
Chronic BCR inh: inhibitors of chronic active B-cell receptor signaling. ABC-DLBCL IkBa-CBG/CBR reporter, luminescence ratio, 4 h. Potency, µM (doses to about 46.1 µM), for the others: at the top dose activity change, negative = inhibition, most hits filed as inhibitors. 0.05% of 340,000 active; active = well fitted inhibition curve with a large enough effect in the signal ratio, with a control signal flat, not every such curve was filed as active; inconclusive = small, poorly fitted or top-dose-only effect, or effect the other way, or a change in a side signal; the % refers to the signal ratio;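 note: potency is the fitted concentration of half-maximal effect; plate controls were basal doxycycline-induced cells for no effect and cells given 10 µM MG132 for full effect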
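Cell line TMD8 (human ABC DLBCL), stably expressing tet-inducible CBG68-IkBa fusion and CBR; IMDM/0.5% FBS; cpd up to 46 uM; dox induction, 4 h, 37C/5% CO2; dual luminescence; green/red ratio; MG132 control.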
IL-1B inflam inh: inflammasome signaling inhibition, IL-1 beta readout; THP-1 LPS/ATP IL-1B secretion, AlphaLISA, 16 h; active compounds read low; activity change, % at 57.5 µM; 4.7% of 360,000 active; AID 743279; in the data active = activity change below about -50%; inconclusive = mostly about -30% to -49%; note: % is set by controls: 0 for no effect and ±100 for the full control effect
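Secreted IL-1B measured by AlphaLISA bead assay after 16 h compound exposure of THP-1 cells; compounds (final up to 57.5 uM) added 1 h before LPS (250 ng/mL) and ATP (1.25 mM) stimulation; lower signal means less secretion.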
SW480 rerep: induces DNA re-replication in SW480 colon adenocarcinoma cells; SW480 DNA re-replication, Hoechst DNA content imaging, 48 h; Potency, µM (series often up to 46.1 µM), for the others: at the highest dose re-replication activation, hits mostly activators; 1.8% of 340,000 active; note: potency is the fitted concentration of half-maximal effect; % of control where 0% means no effect; nearly all actives have a fitted effect of over 55% in size
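Quantitative HTS format with DMSO vehicle controls; 48 hr drug incubation at 37 C, then 40 min Hoechst staining and scanning imager measurement at 405 nm excitation.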
TDP1 cell noCPT: qHTS for Inhibitors of human tyrosyl-DNA phosphodiesterase 1 (TDP1): qHTS in cells in absence of CPT; 15% of 420,000 active; Potency, µM (top dose mostly 46.2 µM), inactives show at the top dose activity change, negative = growth inhibition, actives largely listed as inhibitors; DT40 Tdp1-/- hTDP1 cells, no CPT, ATP luminescence, 48 h; note: potency is the fitted concentration of half-maximal effect; % is set by controls: 0 for no effect and ±100 for the full control effect; nearly all actives have a fitted effect of over 55% in size
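A cellular qHTS used chicken DT40 cells lacking endogenous Tdp1 but carrying stably transfected human TDP1. Compounds were applied without camptothecin, and cell growth kinetics were judged by ATP-dependent luminescence after ≥48 hr.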
Starred values were filed as active, the others as inactive; ? = inconclusive; · = no result shown; [ ] = another dose, or the depositor's remark. Unless noted, calls come from the whole dose curve; as a rule, active = well fitted curve in the direction sought with a large enough effect; inconclusive = small, poorly fitted or top-dose-only effect, or another doubt; inactive = no such curve, though single readings can be large; an effect the other way counts as inactive or inconclusive.

SMILES | MCF10A rerep | TDP1 cell CPT | Chronic BCR inh | IL-1B inflam inh | SW480 rerep | TDP1 cell noCPT
COc1ccc2c(c1)CC/C(=C/c1cc(OC)c(OC)c(OC)c1)C2=O | ? | ? | ? | -85* | 4% | 15µM*
N#Cc1cccc(NC(=O)N2CC[C@@]3(CCCN(C(=O)c4ccncc4)C3)C2)c1 | · | 7% | · | · | · | 0%
NCC(O)(c1ccc(Cl)cc1)c1ccc(Cl)cc1 | ? | 16µM* | ? | -56* | 7% | 10µM*
Cc1cc2c(c(=O)o1)C(C(C)C)C(C#N)=C(N)O2 (configuration not stated) | -2% | -7% | 0% | 7 | -22% | -14%
O=C(NCCc1csc(-c2ccc(F)cc2)n1)c1cccc(F)c1 | · | ? | · | · | · | 18µM*
COc1cccc(-c2cccc(NC(=O)C3CCN(Cc4nccs4)CC3)c2)c1 | 1% | 14% | -2% | 2 | -4% | -2%
Cc1cc(C)c2cc(CN(Cc3cccnc3)C(=O)c3ccc(F)cc3)c(Cl)nc2c1 | -1% | 18µM* | 3% | ? | -4% | 15µM*
COc1ccc(NCc2cc3ccccc3[nH]c2=O)cc1 | 20% | ? | ? | 42 | -5%[9.22 µM] | ?
Cc1ccc(CSCCNC(=O)c2ccc(Cl)c(S(=O)(=O)N3CCOCC3)c2)cc1 | 7% | ? | -2% | -10 | 1% | 18µM*
CC(C)CC(=O)N1CCN(C(=O)c2ccc(-c3ccccc3)cc2)CC1 | 7% | ? | -1% | 10 | -5% | 23µM*
CSc1ccc(NC(=O)C2(C)CCN2C(=O)C2(c3ccccc3)CC2)cc1 (configuration not stated) | · | 18µM* | · | -8 | · | ?
C[C@H]1CN([C@@H](C)CO)C(=O)CCCn2nncc2CO[C@@H]1CN(C)Cc1ccc(C(F)(F)F)cc1 | · | 3% | · | 51 | · | -29%
COC(=O)c1c(NC(=O)C(=O)N2CCOCC2)sc2c1CCCC2 | -2% | -18% | 0% | -27 | ? | 3%
CCC(=O)Oc1ccc2c(C)cc(=O)oc2c1C | -5% | ? | ? | 0 | 4% | 6.5µM*
O=C1c2c(O)ccc(O)c2C(=O)c2c(NCCNCCO)ccc(NCCNCCO)c21 | -4% | 0.18µM* | ? | -102* | -9% | 0.033µM*
CCc1c(-c2ccccc2)nc2nc(C)c(C)nn12 | 19% | -11% | ? | 25 | ? | -20%
CN(CCOc1ccccc1Cl)Cc1ccccc1 | ? | ? | 10% | -20 | 12% | -13%
COc1cccc(Cl)c1NC(=O)N1CCc2c([nH]c3ccccc23)C1C(F)(F)F (configuration not stated) | 5.8µM* | -26% | ? | -8 | ? | ?
COc1cc(/C=N/NC(=S)NCc2ccco2)cc(OC)c1OC | -2% | 16µM* | ? | 0 | -2% | ?
O=S1(=O)CC(N2CCN(CCO)CC2)CN1Cc1ccccc1 (configuration not stated) | · | -1% | · | 35 | · | -2%
O=C(NCc1ccccn1)C1CN(S(=O)(=O)c2ccccc2)CCN1S(=O)(=O)c1ccccc1 (configuration not stated) | -4% | 8% | -1% | 7 | -3% | -9%
CCOC1=CC2=C(C(=O)C(Cl)=CC2=O)[C@@H]2CN(S(=O)(=O)c3ccc(C)cc3)[C@@H](c3ccccc3)[C@H]12 | · | 1.2µM* | · | 0 | · | 1.8µM*
